Screening results: PubChem, National Center for Advancing Translational Sciences (NCATS)
Only some compounds are listed: those with a hit (about 0.74% of all), similar ones and a draw of the others.
BLM helicase inh: Bloom syndrome helicase (human) inhibition | recombinant BLM DNA unwinding, fluorescence dequenching | Potency, µM (highest dose often 56.1 µM), hits mostly inhibitors | 350,000 compounds, 0.2% hits; further: nearly all actives have a fitted effect of over 35% in size
Target sequence (P54132 whole entry, looked up): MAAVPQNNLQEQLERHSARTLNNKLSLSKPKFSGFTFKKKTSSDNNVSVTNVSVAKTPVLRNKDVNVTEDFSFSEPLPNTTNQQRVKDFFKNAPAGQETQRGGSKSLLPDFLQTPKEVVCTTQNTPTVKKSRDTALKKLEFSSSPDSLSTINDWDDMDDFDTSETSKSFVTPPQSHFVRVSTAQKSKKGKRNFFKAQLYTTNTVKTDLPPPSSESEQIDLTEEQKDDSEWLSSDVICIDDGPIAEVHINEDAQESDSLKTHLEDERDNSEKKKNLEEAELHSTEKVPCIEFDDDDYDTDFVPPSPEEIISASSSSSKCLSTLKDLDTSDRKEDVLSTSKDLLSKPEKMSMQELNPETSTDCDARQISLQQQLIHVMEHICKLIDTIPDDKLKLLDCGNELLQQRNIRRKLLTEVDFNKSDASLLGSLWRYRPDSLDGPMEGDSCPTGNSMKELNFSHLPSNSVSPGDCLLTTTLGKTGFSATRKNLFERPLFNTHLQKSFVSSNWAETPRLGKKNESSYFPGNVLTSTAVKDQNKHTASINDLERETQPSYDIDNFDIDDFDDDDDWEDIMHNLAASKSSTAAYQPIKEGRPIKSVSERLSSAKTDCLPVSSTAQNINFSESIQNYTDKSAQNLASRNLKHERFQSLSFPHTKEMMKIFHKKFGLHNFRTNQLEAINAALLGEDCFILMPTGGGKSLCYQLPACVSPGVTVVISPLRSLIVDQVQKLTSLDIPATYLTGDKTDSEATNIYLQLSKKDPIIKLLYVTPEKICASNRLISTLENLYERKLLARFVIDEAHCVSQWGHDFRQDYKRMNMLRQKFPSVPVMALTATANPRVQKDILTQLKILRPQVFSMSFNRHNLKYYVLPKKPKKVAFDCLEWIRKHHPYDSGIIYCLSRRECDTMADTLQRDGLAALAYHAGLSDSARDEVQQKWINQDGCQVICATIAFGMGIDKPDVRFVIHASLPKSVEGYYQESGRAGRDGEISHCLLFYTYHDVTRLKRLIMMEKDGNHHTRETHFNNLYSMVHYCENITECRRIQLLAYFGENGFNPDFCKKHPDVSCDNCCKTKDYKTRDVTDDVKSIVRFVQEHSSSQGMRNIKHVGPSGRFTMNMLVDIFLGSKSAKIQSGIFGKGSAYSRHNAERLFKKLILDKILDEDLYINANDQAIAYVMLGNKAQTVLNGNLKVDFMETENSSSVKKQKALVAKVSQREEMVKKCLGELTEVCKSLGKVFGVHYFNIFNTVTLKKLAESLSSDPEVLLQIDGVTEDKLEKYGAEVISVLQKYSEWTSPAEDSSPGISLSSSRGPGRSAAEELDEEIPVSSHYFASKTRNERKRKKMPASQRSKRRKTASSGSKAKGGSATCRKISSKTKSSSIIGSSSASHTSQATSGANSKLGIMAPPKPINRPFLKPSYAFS
FEN1 inh: human FEN1 inhibition. P39748. Recombinant FEN1 flap cleavage, fluorescence, 15 min. Potency, µM (series often up to 114 µM), actives largely listed as inhibitors. 390,000 compounds, 0.35% hits; further: nearly all actives have a fitted effect of over 65% in size
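Enzyme 10 nM, 15 min RT preincubation with compound; start with substrate 50 nM final; reads at 0 and 15 min; qHTS titration, four-parameter Hill fit.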
RECQ1 inh: inhibitors of human RECQ1 DNA helicase; P46063; RECQ1 DNA unwinding, red fluorescence kinetic read; Potency, µM (series often up to 57.3 µM), hits mostly inhibitors; 240,000 compounds, 0.54% hits; AID 2549; further: nearly all actives have a fitted effect of over 30% in size
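RECQ1T1 50 nM; forked duplex (20 bp + 30-nt ss tails) 200 nM, ATP 2 mM final; pH 8.0, 2 mM MgCl2, 2.5 ug/ml poly(dI-dC); 15 min compound preincubation; discontinuous kinetic read over 2 h at RT.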
APE1 inh: APE1 (human) endonuclease inhibition; recombinant APE1, TAMRA/BHQ-2 abasic DNA cleavage fluorescence; 350,000 compounds, 0.35% hits; P27695; Potency, µM (doses to about 65.8 µM), most hits filed as inhibitors; AID 2517; further: nearly all actives have a fitted effect of over 55% in size
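Kinetic fluorescence read (525 ex/598 em nm, three reads 60 s apart) of AP-site incision; signal = third minus first read. Enzyme 0.75 nM, dual-labelled THF duplex 50 nM, compound preincubation 15 min RT.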
Tb PGK inh: inhibitors of T. brucei phosphoglycerate kinase; PGK/GAPDH coupled, Kinase-Glo luminescence, 60 min; AID 602233; Potency, µM (series often up to 57.5 µM), usual class: inhibitors; 380,000 compounds, 0.043% hits; further: nearly all actives have a fitted effect of over 60% in size
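Recombinant glycosomal PGK reaction used 1,3-bisphosphoglycerate generated in-well by GAPDH (100nM final) in 100mM TEA pH 7.6, 5mM MgCl2, 0.01% Tween-20. After 60 minutes at room temperature, ATP was read by Kinase-Glo Plus luminescence end-point.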
Numbers stand for hits; 0 = inactive; ? = inconclusive; - = no result shown; ! = a repeat was not active; [ ] = remark or other dose. The call rests on the fitted dose curve; in most records, active means well fitted curve in the direction sought with a large enough effect; inconclusive means small, poorly fitted or top-dose-only effect, or another doubt; inactive means no such curve, though single readings can be large; an effect the other way counts as inactive or inconclusive.

SMILES	BLM helicase inh	FEN1 inh	RECQ1 inh	APE1 inh	Tb PGK inh
CCNc1nc(NCC)n2c(SCC(=O)Nc3ccccc3Cl)nnc2n1	-	0	-	0	0
N#Cc1c(SCC(=O)Nc2cccc(C(F)(F)F)c2)sc2c(O)cc(=O)[nH]c12	0	25µM	-	0	?
CC(C)(C)[C@H]1C=C(C(=O)Nc2ccccc2)O[C@@H](OCc2ccc(CO)cc2)C1	0	0	28µM	0	0
CCOc1ccccc1OCCN[C@H](C)Cc1ccc(OC)c(S(N)(=O)=O)c1	0	-	-	-	-
Cn1c(=O)c(Nc2ccc(Cl)cc2)c2c3c(cccc31)C(=O)c1ccccc1-2	0	0	28µM	0	0
N#CNc1nc(O)cc(=O)[nH]1	0	?	0	0	28µM
COc1ccccc1-n1c(=O)[nH]c2c(C(N)=O)nc(CC(C)C)nc21	0	0	0	0	0
CC(C)(c1cc(Br)c(O)c(Br)c1)c1cc(Br)c(O)c(Br)c1	-	?	22µM!	0	0
NS(=O)(=O)c1cccc2c1c([N+](=O)[O-])cc1[nH]c(=O)c(=O)[nH]c12	0	-	1.4µM!	1.6µM	-
O=C(O)c1cccc(-n2cccc2/C=C2/SC(=O)N(CC(=O)N3CCCC3)C2=O)c1	0	0	-	13µM	?
CC1CN(Cc2ccccc2)c2nc3c(c(=O)n(C)c(=O)n3C)n2C1 (stereo not given)	0	0	0	0	0
CCNc1nc(NCC)n2c(SCC(=O)Nc3c(C)cccc3C)nnc2n1	-	0	-	?	0
Cc1cccc(N2CCN(C(=O)NCc3noc4ccccc34)CC2)c1C	0	89µM	-	-	0
CCCCNC(=O)c1ccc2nc(-c3ccco3)c(-c3ccco3)nc2c1	16µM	40µM	0	0	0
[N-]=C=C1C(=S)NC(=O)[C@H]([n+]2ccccc2)[C@H]1c1ccc(Cl)cc1	0	0	32µM	?	0
O=C(O)c1cc(-c2ccco2)nn1-c1ccc(Cl)cc1	0	25µM	22µM	?	?
Cc1nonc1C(=O)N/N=C/c1ccc(O)c(O)c1	0	0	0	0	?
Cc1cc(O)c2c(c1O)C(=O)[C@]13C(=C2O)C(=O)[C@@H]2[C@@H](O)[C@H]1[C@@H]1[C@H](O)[C@H]3C(=O)C3=C(O)c4c(O)cc(C)c(O)c4C(=O)[C@]312	-	?	-	9.5µM	?
COC(=O)c1ccc(N)cc1O	0	0	0	?	0
Cc1ccc(NC(=S)Nc2cccc3cnccc23)cc1C	0	0	0	0	0
CCOC(=O)c1cc2c(=O)n3ccccc3nc2n(Cc2ccco2)c1=NC(=O)c1cccc(C)c1	0	0	-	-	0
COc1ccc(NC(=O)CN(C)C(=O)c2cc3c(s2)CCC3)cc1	-	25µM	-	1.9µM	?
Cc1ccc(S(=O)(=O)N2CCCCC2)cc1NC(=O)Cc1cccs1	-	0	-	0	0
CCCCn1c(C)cc2c(c1=O)C1O[C@](c3ccsc3)(Cc3cc(OC)c(OC)cc31)O2	0[12.4 µM]	-	-	3.9µM	-
O=C(N/N=C/c1ccc(OCc2ccccc2)cc1)c1ccncc1	0	0	0	0	-
SMILES	BLM helicase inh	FEN1 inh	RECQ1 inh	APE1 inh	Tb PGK inh
O=C(/C=C/c1ccc(Cl)cc1)N1CCN(c2c(Cl)cccc2[N+](=O)[O-])CC1	0	0	0	0	0
CCCCc1cn(C[C@H]2CC[C@@H]([C@@H]3CC[C@H](Cn4cc(CCCC)nn4)O3)O2)nn1	0	0	-	0	0
COc1cccc2cc(-c3ccccc3)c(=O)oc12	0	0	0	0	0
C/C1=C2/[N-]C(C(CC(N)=O)[C@@]2(C)CCC(=O)NCC(C)OP(=O)([O-])O[C@H]2[C@@H](O)[C@@H](n3cnc4cc(C)c(C)cc43)O[C@@H]2CO)[C@]2(C)N=C(/C(C)=C3N=C(/C=C4N=C1C(CCC(N)=O)C\4(C)C)[C@@H](CCC(N)=O)[C@]\3(C)CC(N)=O)[C@@H](CCC(N)=O)[C@]2(C)CC(N)=O.CC(=O)O.[Co] (stereo not given in full)	25µM	-	-	-	-
CC(C)CCCCCCNC(=S)Nc1ccc(S(=O)(=O)N2CCOCC2)cc1	0	?	40µM	?	0
COc1ccc(-c2cn3c(n2)sc2cc(C(=O)NCCCN4CCN(C)CC4)ccc23)cc1	0	0	-	-	0
O=C(O)C1=C(C(=O)O)C2C=CC1C2	-	0	-	-	11µM
CCC(=O)OC1(C)C(=O)C=C2C=C(c3ccsc3)OC=C2C1=O (stereo not given)	0	40µM	0	?	0
O=C(O)c1ccc2c(ccc3nn(-c4ccc(/C=C/c5ccc(-n6nc7ccc8cc(C(=O)O)ccc8c7n6)cc5[S+](=O)([O-])[O-])c([S+](=O)([O-])[O-])c4)nc32)c1	-	3.2µM	-	-	-
NNc1nc2c(Cl)c(Cl)ccc2s1	0	?	0	3.2µM	?
O=C(O)c1cc(NC(=O)c2ccc(Br)cc2)cc(NC(=O)c2ccc(Br)cc2)c1	0	0	-	0	0
Cc1cccn2c(=O)c3cc(C#N)c(=NC(=O)c4ccccc4)n(Cc4ccco4)c3nc12	-	50µM!	-	-	0
CCC(=O)Nc1cccc(C2=NOC3(C2)C[C@@H](C(N)=O)N(C(=O)COc2ccc(Cl)cc2)C3)c1 (stereo not given in full)	0	0	0	0	0
O=S(=O)(Nc1cc(Sc2ncn[nH]2)c(O)c2ccccc12)c1ccccc1	28µM	20µM	0	0	0
CC(C)(C)OC(=O)CN1C(=O)S/C(=C\c2ccc(-c3cccc(C(=O)O)c3)o2)C1=O	0	-	-	0	-
O=C(Nc1ccc2c(c1)OCO2)c1ccc(Cl)cc1Cl	0	0	-	0	0
C=CCn1c(=N)c(C(=O)NCCCOC)cc2c(=O)n3cccc(C)c3nc21	0	0	0	0	0
O=C(CSc1cccc2cccnc12)N/N=C/c1cccc(O)c1	0	0	0	0	0
COc1ccc(-c2cc3nc(C)n(N)c(=O)c3s2)cc1	0	0	0	0	4.5µM
COC(=O)c1ccn(CC(=O)NC2CCCCC2)n1	0	0	-	30µM	0
O=C1NC(=S)/C(=C\c2ccc(-c3ccccc3Cl)o2)S1	0	?	?	0	0
O=C(NCc1ccco1)c1cc2c(s1)CSC2	0	50µM	0	?	?
O=c1c2c3c(sc2nc2sc(CN4CCCCC4)cn12)CCCC3	0	-	0	0	-
CCOc1ccc(NC(=O)Cn2cc(C(=O)c3ccccc3)c(=O)c3cc(OC)ccc32)cc1	0	0	-	-	0
N#C/C(=C\c1ccc(-c2ccc(Cl)c(C(=O)O)c2)o1)c1nc2ccccc2[nH]1	?	0	-	27µM	?
SMILES	BLM helicase inh	FEN1 inh	RECQ1 inh	APE1 inh	Tb PGK inh
NC(=O)c1cc[n+](CC2=C(C(=O)O)N3C(=O)[C@@H](NC(=O)C(c4ccccc4)S(=O)(=O)[O-])[C@H]3SC2)cc1 (stereo not given in full)	0	2.2µM	0	0	1.1µM
CCOc1ccc(Cl)cc1/C=N/NC(N)=O	0	0	0	0	0
CC1=C(C(=O)Nc2ccc(F)c(F)c2)C(c2cccs2)NC(=S)N1 (stereo not given)	0	0	0	0	0
Cc1nc2cc(-c3ccc(Br)cc3)[nH]n2c(=O)c1Cl	0	0	-	0	0
O=[N+]([O-])c1cc2c(cc1/C=N/NS(=O)(=O)c1ccc(Br)cc1)OCO2	0	50µM	0	0	0
O=C(N/N=C/c1ccc(O)c(O)c1)N/N=C/c1ccc(O)c(O)c1	7.9µM	2.5µM	-	0	?
CCOc1cc(/C=N/Nc2ccc(S(=O)(=O)Nc3ccccc3C(=O)O)cc2[N+](=O)[O-])cc(Cl)c1O	-	-	-	-	0
COc1cc(/C=N/Nc2nc3ccccc3s2)cc([N+](=O)[O-])c1O	?	45µM	0	0	?
